Four molecules from PubChem BioAssay (NCATS) can be followed below.

The target of assay [1] is Lysosomal acid glucosylceramidase (Homo sapiens) (UniProt P04062). The experiment in a line: Glucocerebrosidase-p2 (AID 348; in the data active = potency below about 10 µM; note: potency is the fitted concentration of half-maximal effect). As to conditions: purified GBA, blue fluorogenic substrate, 40 min. Summed up: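 Compounds titrated from 0.6 nM upwards against 0.2 nM enzyme in pH 5.9 citric acid/KH2PO4, taurocholate, tween-20; blue fluorogenic substrate 80 uM, 40 min room temperature, stopped and read Ex 365/Em 440 for AC50.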

Assay [2] in a line: AP1 Signaling Pathway (AID 357; active = well fitted curve in either direction with a large enough effect, not every such curve was filed as active;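 note: ME-180 reporter cells stimulated with EGF at its EC50 level; % is set by controls: 0 for no effect and ±100 for the full control effect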). As to conditions: ME-180 AP-1-bla reporter, EGF-induced, beta-lactamase ratio, 5 h; at 7.69 µM (top of the series) unless noted. Summed up:
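Beta-lactamase reporter under AP-1 response element, ME-180 background. Stimulus: EC50 EGF. Compound exposure 5 h, 37 °C. Detection: CCF4, 2.5 h RT, 460/530 nm. Values: AC50 from titration.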

The target of assay [3] is Cytochrome P450 1A2 (Homo sapiens) (UniProt P05177). Nature of the assay: p450-cyp1a2 (AID 410; calls by dose curve; note: potency is the fitted concentration of half-maximal effect). The conditions noted are these: recombinant CYP1A2, luciferin-ME demethylation, luminescence; series mostly up to 57 µM. Summed up:
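Inhibition was calculated relative to 57 uM furafylline (full inhibition). The reaction used human CYP1A2 at 20nM with Luciferin-ME at its Km, 100uM, driven by an NADPH-regenerating system for 60 min at room temperature.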

Assay [4] is described as follows: NFAT Signaling Pathway (AID 444; active = well fitted curve in either direction with a large enough effect, not every such curve was filed as active;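 note: carbachol stimulus at about its EC50 of 1 µM final; % is set by controls: 0 for no effect and ±100 for the full control effect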). The conditions noted are these: Jurkat NFAT-bla M1, carbachol, beta-lactamase ratio, 5 h; at 7.69 µM (top of the series) unless noted. In short, it runs like this:
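Jurkat cells carrying an NFAT-driven β-lactamase reporter and co-transfected muscarinic M1 receptor were treated with compound plus carbachol (1 uM final, an EC50 level) for 5 h at 37 °C. CCF4 loading followed for 1 h at RT; 460/530 nm ratio gave %activity.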

A short description of assay [5]: Stat Signaling Pathway (AID 446; active = well fitted curve in either direction with a large enough effect, not every such curve was filed as active;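 note: ME-180 cervical cancer cells given 40 pM IL-6 alongside compound; SIE-controlled beta-lactamase reporter measured as 460/530 nm FRET emission ratio; % is set by controls: 0 for no effect and ±100 for the full control effect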). As to conditions: ME-180 SIE beta-lactamase reporter, IL-6 stimulated, 5 h; at 7.69 µM (top of the series) unless noted. Summed up: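 ME-180 SIE-bla cells; overnight plating; cpd + IL-6 40 pM, 5 h, 37 C; LiveBLAzer 2.5 h RT; 460/530 nm emission ratio. Normalized to 300 pM IL-6 and 125 nM JAK inhibitor controls.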
In assay [6] the target is Glucocorticoid receptor (Homo sapiens) (UniProt P04150). The experiment in a line: GR-GFP Redistribution (AID 450;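 active = compounds whose dose series gives a full or clear partial fitted curve of increased nuclear translocation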; note: potency is the fitted concentration of half-maximal effect). As to conditions: U2OS GR-GFP nuclear translocation, laser cytometry, 2 h.
Assay [7] shares this target. Nature of the assay: GR-EFC Redistribution (AID 451; calls by dose curve; note: potency is the fitted concentration of half-maximal effect). As to conditions: CHO-K1 GR-EFC translocation, beta-gal luminescence, 2 h. In short, it runs like this:
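CHO-K1 cells stably expressing nuclear-localized β-gal enzyme acceptor and GR fused C-terminally to the enzyme donor fragment; ligand-driven nuclear translocation restores β-gal by complementation. Compounds titrated up to 46 uM final, 2 h at 37 °C; luminescence read.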

Assay [8] addresses Mitogen-activated protein kinase 10 (Mus musculus) (UniProt Q61831). The experiment in a line: JNK3 AlphaScreen Assay (AID 530; active = well fitted curve in either direction with a large enough effect, not every such curve was filed as active;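 note: kinase came from lysate of stimulated human HepG2 cells; % is set by controls: 0 for no effect and ±100 for the full control effect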). The conditions noted are these: JNK3 lysate, c-Jun phosphorylation; series mostly up to 57.1 µM. Summed up: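 JNK3 came from HepG2 lysates pre-activated with IL-1beta and TNF-alpha and phosphorylated biotinylated GST-cJun (1-79) at 10 uM ATP, pH 7.6, room temperature. Compounds were titrated. AlphaScreen signal used anti-phospho-cJun (Ser73) antibody.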

For assay [9], the target named is 3',5'-cyclic-AMP phosphodiesterase 4B (Homo sapiens) (UniProt Q07343). Nature of the assay: qHTS Assay for Inhibitors of PDE-IV (AID 607; active = well fitted activation curve with a large enough effect in the main read-out, with a control signal flat, not every such curve was filed as active; note: % of control where 0% means no effect). As to conditions: HEK293 ACTOne CNG channel cells, membrane potential fluorescence; series mostly up to 22.9 µM. In short, it runs like this: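 ACTOne HEK293 cells carry a modified cAMP-gated CNG channel and express endogenous PDE4; plated 1000 cells/well, compounds up to 22.9 uM final. Membrane-potential dye fluorescence (ex 535/em 590) was read; parental cells received 10 uM forskolin + 100 uM RO 20-1724.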

Assay [10] is described as follows: qHTS Assay for Lipid Storage Modulators (AID 1519; calls by dose curve). The conditions noted are these: Drosophila S3 cells, BODIPY lipid droplet/cell ratio, laser cytometry, cells loaded with oleic acid; for activity change, negative = inhibition: at 57.5 µM (top of the series). Summed up: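 Cells seeded at 5,000 per well were treated with compounds over a concentration series and loaded with oleic acid (400 uM, as added). Lipid droplet fluorescence (488 nm excitation, 500-530 nm channel) was read by laser-scanning cytometry and normalized to 20 uM Triacsin C.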

Assay [11] concerns the target Dual specificity protein kinase CLK4 (Homo sapiens) (UniProt Q9HAZ1). Nature of the assay: qHTS Assay for Inhibitors of CDC-like Kinase 4 (Kinase-Glo Assay) (AID 1770). Note: nearly all actives have a fitted effect of over 65% in size. Note: potency is the fitted concentration of half-maximal effect. As to conditions: recombinant Clk4, Kinase-Glo ATP depletion luminescence; series mostly up to 66.7 µM. In short, it runs like this:
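Luminescent ATP-depletion read-out (Kinase-Glo) after 4.5 h room-temperature reaction of Clk4 (25 nM final) with RS peptide (100 uM) and ATP (1 uM), pH 7.5 Tris buffer with MgCl2 and DTT.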

Assay [12] has the same target. Nature of the assay: qHTS Assay for Inhibitors of CDC-like Kinase 4 (ADP-Glo Assay) (AID 1771). Note: nearly all actives have a fitted effect of over 70% in size. Note: potency is the fitted concentration of half-maximal effect. The conditions noted are these: recombinant CLK4, ADP-Glo luminescence; series mostly up to 80 µM. Summed up:
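Kinase reaction: Clk4 at 25 nM, RS repeat peptide substrate at 100 uM, ATP at 1 uM, 1 hr, room temperature. Product ADP detected as luciferase signal via ADP-Glo.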

The target is the same in assay [13]. Nature of the assay: qHTS Assay for Inhibitors of CDC-like Kinase 4 (ADP-FP Assay) (AID 1795).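 Note: recombinant human CLK4 phosphorylating RS repeat peptide at 1 µM ATP; % is set by controls: 0 for no effect and ±100 for the full control effect; nearly all actives have a fitted effect of over 60% in size.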 As to conditions: Transcreener ADP fluorescence polarization; series mostly up to 50 µM. In short, it runs like this: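 Kinase activity was measured as ADP production using Transcreener orange tracer (4 nM) and ADP antibody (1 ug/mL) fluorescence polarization, with ADP calculated from a calibration curve. The 1 h reaction contained 6.25 nM Clk4, 1 uM ATP and 100 uM RS peptide at pH 7.5 with Mg2+.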

In assay [14] the target is Ubiquitin carboxyl-terminal hydrolase 1 (Homo sapiens) (UniProt O94782). Nature of the assay: Inhibitors of USP1/UAF1: Pilot qHTS (AID 504865).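 Note: rhodamine fluorescence freed from ubiquitin-rhodamine substrate followed over time; top concentration of the series differs between compounds; % is set by controls: 0 for no effect and ±100 for the full control effect; nearly all actives have a fitted effect of over 35% in size.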 The conditions noted are these: purified USP1/UAF1, Ub-rhodamine cleavage fluorescence; series mostly up to 54.9 µM. In short, it runs like this:
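Deubiquitinase activity followed as kinetic rhodamine fluorescence release from 150 nM Ub-Rho. 1 nM USP1/UAF1 with compound, after 15 min room-temperature preincubation, in HEPES pH 7.8 buffer containing TCEP, EDTA, BSA and Tween-20.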

Assay [15] is described as follows: Primary qHTS for small molecule stabilizers of the endoplasmic reticulum resident proteome: Secreted ER Calcium Modulated Protein (SERCaMP) assay (AID 1508630). Note: % is set by controls: 0 for no effect and ±100 for the full control effect. As to conditions: SH-SY5Y GLuc-SERCaMP (Gaussia luciferase released on ER calcium loss) secretion, thapsigargin, luminescence; series mostly up to 38.4 µM. Summed up:
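GLuc-SERCaMP-expressing SH-SY5Y cells, pretreated 16 h with compound, are challenged with thapsigargin to empty ER calcium stores; after 4 h, coelenterazine is added directly to the medium and luminescence is imaged.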

In assay [16] the target is Cytochrome P450 3A4 (Homo sapiens) (UniProt P08684). The experiment in a line: qHTS Assay for Activators of Cytochrome P450 3A4 (AID 885). Note: nearly all actives have a fitted effect of over 65% in size. As to conditions: recombinant CYP3A4, Luciferin-PPXE luminescence, 60 min; series mostly up to 57.1 µM. In short, it runs like this:
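20nM CYP3A4 + 25uM Luciferin-PPXE (=KM), 200mM KPO4; cpd 10 min RT; NADPH regen, 60 min RT; stop w/ detection buffer, 20 min; luminescence. Normalized to 57 uM ketoconazole.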

For assay [17], the target named is Rap guanine nucleotide exchange factor 3 (Homo sapiens) (UniProt O95398). The experiment in a line: Confirmatory qHTS for agonist of cAMP-regulated guanine nucleotide exchange factor 3 (EPAC1) (AID 1645881).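 Note: EPAC1 catalysed release of BODIPY-GDP from Rap1B seen as fluorescence loss; nearly all actives have a fitted effect of over 75% in size.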 As to conditions: EPAC1 Rap1B BODIPY-GDP exchange fluorescence, 100% = cAMP control response; series mostly up to 154 µM.
The target of assay [18] is Rap guanine nucleotide exchange factor 4 (Homo sapiens) (UniProt Q8WZA2). Nature of the assay: Confirmatory qHTS for antagonist of cAMP-regulated guanine nucleotide exchange factor 4 (EPAC2) (AID 1645885). Note: potency is the fitted concentration of half-maximal effect; nearly all actives have a fitted effect of over 25% in size. As to conditions: EPAC2 Rap1B-BODIPY-GDP exchange fluorescence, biochemical; series mostly up to 114 µM.
The mark [19] stands for this setting: measured here: cell count channel max response.
The mark [20] stands for this setting: measured here: lipid channel max response.

Structures are written as SMILES. Records with an inconclusive call do not appear. The source made the active and inactive calls. Unless noted, calls come from the whole dose curve; as a rule, active = well fitted curve in the direction sought with a large enough effect; inconclusive = small, poorly fitted or top-dose-only effect, or another doubt; inactive = no such curve, though single readings can be large; an effect the other way counts as inactive or inconclusive.

Sequence of 3',5'-cyclic-AMP phosphodiesterase 4B (Homo sapiens) (Q07343 whole entry, looked up): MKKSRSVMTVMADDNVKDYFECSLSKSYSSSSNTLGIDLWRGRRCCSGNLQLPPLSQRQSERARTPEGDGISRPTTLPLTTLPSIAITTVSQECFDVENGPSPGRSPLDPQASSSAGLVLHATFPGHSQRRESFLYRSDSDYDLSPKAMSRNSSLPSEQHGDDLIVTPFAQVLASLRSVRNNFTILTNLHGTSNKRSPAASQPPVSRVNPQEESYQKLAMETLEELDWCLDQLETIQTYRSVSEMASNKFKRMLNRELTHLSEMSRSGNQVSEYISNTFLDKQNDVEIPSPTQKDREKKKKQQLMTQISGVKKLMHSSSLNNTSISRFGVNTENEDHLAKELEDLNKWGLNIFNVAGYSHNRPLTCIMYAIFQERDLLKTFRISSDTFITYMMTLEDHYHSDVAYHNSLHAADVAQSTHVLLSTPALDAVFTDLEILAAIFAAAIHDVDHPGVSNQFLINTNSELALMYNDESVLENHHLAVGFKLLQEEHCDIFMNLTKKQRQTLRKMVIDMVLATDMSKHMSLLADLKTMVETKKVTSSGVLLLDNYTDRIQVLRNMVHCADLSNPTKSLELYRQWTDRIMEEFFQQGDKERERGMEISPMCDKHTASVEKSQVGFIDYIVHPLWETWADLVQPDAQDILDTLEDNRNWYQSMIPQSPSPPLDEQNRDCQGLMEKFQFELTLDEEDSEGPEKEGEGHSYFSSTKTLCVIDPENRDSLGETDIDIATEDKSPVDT
Sequence of Cytochrome P450 1A2 (Homo sapiens) (P05177 whole entry, looked up): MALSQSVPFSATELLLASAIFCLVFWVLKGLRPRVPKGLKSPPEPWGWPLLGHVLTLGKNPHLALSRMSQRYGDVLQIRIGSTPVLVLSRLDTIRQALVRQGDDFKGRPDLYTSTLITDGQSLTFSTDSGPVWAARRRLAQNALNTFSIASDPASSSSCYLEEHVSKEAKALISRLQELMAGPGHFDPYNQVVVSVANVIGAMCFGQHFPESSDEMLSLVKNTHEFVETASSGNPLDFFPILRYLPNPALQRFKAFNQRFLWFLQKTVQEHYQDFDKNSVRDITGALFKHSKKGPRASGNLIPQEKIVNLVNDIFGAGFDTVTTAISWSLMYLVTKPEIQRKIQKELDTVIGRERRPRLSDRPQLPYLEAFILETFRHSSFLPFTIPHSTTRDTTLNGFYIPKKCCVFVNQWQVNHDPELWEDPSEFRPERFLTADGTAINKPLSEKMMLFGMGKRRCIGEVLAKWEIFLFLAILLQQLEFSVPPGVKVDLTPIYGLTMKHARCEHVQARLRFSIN
Sequence of Ubiquitin carboxyl-terminal hydrolase 1 (Homo sapiens) (O94782 whole entry, looked up): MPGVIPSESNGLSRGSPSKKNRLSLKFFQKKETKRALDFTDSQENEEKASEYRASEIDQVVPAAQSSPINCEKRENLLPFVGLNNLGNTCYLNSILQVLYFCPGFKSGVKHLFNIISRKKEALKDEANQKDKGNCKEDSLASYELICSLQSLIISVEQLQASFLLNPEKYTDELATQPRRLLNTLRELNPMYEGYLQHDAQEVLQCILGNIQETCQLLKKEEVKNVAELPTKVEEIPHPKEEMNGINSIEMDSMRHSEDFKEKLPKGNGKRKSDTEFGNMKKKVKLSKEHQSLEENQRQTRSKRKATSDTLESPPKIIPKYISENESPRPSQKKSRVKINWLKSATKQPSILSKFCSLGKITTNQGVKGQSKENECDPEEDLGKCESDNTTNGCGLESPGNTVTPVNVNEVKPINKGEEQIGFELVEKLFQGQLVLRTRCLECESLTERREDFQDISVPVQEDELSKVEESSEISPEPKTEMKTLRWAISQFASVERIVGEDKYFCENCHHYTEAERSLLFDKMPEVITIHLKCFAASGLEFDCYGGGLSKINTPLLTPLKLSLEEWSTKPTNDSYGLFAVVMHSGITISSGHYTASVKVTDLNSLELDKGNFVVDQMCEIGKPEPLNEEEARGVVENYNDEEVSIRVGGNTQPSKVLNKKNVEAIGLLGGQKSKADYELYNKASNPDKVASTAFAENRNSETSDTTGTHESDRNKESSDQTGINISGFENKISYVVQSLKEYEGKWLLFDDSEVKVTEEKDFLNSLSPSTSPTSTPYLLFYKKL
Sequence of Dual specificity protein kinase CLK4 (Homo sapiens) (Q9HAZ1 whole entry, looked up): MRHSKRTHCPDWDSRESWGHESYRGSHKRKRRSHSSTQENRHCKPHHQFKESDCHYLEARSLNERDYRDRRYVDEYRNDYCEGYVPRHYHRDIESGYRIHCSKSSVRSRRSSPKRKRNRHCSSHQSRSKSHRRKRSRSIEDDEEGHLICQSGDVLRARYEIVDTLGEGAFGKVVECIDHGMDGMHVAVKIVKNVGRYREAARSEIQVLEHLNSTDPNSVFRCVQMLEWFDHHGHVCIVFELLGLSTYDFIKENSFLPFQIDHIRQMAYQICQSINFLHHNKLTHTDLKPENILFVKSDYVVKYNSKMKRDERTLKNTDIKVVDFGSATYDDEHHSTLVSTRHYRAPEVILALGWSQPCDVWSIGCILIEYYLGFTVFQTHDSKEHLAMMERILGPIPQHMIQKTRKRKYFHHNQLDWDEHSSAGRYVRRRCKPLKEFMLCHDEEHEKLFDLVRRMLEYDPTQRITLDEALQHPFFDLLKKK
Sequence of Glucocorticoid receptor (Homo sapiens) (P04150 whole entry, looked up): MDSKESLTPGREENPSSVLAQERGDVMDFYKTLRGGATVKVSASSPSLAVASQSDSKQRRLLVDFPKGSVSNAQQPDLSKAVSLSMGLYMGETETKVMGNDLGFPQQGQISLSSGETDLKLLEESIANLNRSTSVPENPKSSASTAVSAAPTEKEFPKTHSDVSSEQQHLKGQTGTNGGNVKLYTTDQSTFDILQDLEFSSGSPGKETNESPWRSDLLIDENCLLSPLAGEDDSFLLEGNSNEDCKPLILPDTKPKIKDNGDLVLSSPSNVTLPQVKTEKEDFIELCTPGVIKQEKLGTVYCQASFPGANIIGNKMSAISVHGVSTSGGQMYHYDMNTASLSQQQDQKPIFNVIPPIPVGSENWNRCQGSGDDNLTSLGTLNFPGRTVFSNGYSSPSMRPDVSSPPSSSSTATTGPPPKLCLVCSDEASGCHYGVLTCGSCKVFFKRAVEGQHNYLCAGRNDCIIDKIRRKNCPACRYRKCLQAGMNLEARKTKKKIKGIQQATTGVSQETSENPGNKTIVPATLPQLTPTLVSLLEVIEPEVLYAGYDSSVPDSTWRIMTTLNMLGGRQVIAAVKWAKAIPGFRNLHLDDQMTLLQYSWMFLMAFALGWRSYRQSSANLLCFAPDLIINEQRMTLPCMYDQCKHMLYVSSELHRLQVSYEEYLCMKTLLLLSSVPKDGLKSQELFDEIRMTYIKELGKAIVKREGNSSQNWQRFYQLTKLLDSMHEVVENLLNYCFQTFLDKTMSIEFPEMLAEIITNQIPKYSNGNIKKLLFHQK
Sequence of Lysosomal acid glucosylceramidase (Homo sapiens) (P04062 whole entry, looked up): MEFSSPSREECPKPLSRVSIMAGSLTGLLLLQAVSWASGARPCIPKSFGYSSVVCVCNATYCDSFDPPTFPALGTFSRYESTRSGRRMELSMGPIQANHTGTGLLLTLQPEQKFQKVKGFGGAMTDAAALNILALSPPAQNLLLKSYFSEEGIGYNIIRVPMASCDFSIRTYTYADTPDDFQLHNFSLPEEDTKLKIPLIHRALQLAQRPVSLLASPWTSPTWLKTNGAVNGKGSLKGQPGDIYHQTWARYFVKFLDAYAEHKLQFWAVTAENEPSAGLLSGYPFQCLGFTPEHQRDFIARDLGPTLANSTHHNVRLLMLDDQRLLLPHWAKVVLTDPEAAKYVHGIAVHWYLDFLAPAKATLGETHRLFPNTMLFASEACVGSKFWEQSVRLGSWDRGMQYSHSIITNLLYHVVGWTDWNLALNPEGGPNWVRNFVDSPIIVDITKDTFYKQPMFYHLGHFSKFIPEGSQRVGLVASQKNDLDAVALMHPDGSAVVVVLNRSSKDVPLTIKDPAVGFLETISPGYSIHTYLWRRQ
Sequence of Cytochrome P450 3A4 (Homo sapiens) (P08684 whole entry, looked up): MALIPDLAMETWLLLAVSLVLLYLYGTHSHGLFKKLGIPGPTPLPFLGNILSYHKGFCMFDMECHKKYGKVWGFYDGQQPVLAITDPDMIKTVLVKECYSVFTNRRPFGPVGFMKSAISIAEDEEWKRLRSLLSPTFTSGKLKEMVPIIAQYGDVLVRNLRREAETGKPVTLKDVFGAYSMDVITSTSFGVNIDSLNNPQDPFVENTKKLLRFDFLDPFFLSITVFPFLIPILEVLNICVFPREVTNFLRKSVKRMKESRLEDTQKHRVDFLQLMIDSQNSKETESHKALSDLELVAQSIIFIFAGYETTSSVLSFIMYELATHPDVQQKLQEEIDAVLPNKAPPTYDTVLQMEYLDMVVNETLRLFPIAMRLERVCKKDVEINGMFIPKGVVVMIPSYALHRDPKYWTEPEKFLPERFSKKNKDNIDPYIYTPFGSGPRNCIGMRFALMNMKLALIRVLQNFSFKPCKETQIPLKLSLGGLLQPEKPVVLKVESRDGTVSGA

As to `Cc1noc(C)c1-c1cc(N2CCN(C)CC2)ncn1`, the Potency in assay [1] is > 11.4 µM (inactive); in assay [3], 10 µM (active); in [6] it was > 46 µM (inactive); in assay [7], > 46 µM (inactive). In addition, the results for the activity change, negative = inhibition in assay [2], in assay [4] and in [10] were 4.49% (inactive), -0.822% (inactive) and 3.89% (inactive), respectively. Moreover, in [5], the activity, negative = inhibition is 7.9% (inactive). In [8], the molecule was called inactive. The Potency result in [9], in assay [11], in assay [12], in [13], in assay [14] and in [15] was “inactive” in each case. The results for the max response in assay [10] (setting [19]) and in [10] (setting [20]) were 22.8% and 26.7%, respectively.
`O=c1c(-c2ccc(F)cc2)nc2cnc(Oc3cccc(Cl)c3)nc2n1C1CC1`: the Potency in assay [1] was > 11.4 µM (inactive); in assay [3] it was 0.316 µM (active); in assay [6], > 9.22 µM (inactive); in [7], > 46 µM (inactive). Moreover, the activity change, negative = inhibition in assay [2] is 25.5% (inactive); in [4], 16.4% (inactive); in assay [10], 0.37% (inactive). Besides, the activity, negative = inhibition in assay [5] is -8.35% (inactive). For the same molecule, the call in assay [8] was inactive. Moreover, the Potency result in [9], in [11], in assay [12], in assay [13], in assay [14] and in assay [15] was “inactive” in each case. The values for the max response in assay [10] (setting [19]) and in assay [10] (setting [20]) were -8.94% and -12.9%, respectively.
`O=C(Nc1ccccc1)N1CCCC2(CCN(C(=O)c3cc(C(F)(F)F)cc(C(F)(F)F)c3)CC2)C1`: the Potency in [1] was > 11.4 µM (inactive); in [3], 31.6 µM (active); in assay [7] it was > 46 µM (inactive); in [18], 44.1 µM (active). Also, the activity change, negative = inhibition in assay [2] was -28.2% (inactive); in [4], 19.5% (inactive); in assay [10], -0.939% (inactive). The activity, negative = inhibition in assay [5] was -14.9% (inactive). Further, the outcome in assay [8] and in [17] was inactive. Moreover, the Potency result in assay [16] and in assay [15] was “inactive” each time. Besides, the values for the max response in assay [10] (setting [19]) and in [10] (setting [20]) were 16.6% and 17.1%, respectively.
For the molecule `CN(C)C(=O)c1ccc(-c2ccc3ncnc(N(C)C)c3c2)cc1`, the Potency was > 11.4 µM (inactive) in assay [1]; 20 µM (active) in assay [3]; > 46 µM (inactive) in [6]; > 46 µM (inactive) in assay [7]; 25.1 µM (active) in assay [11]; 28.2 µM (active) in assay [12]. Besides, the activity change, negative = inhibition in [2] was -20.2% (inactive); in assay [4], 9.63% (inactive); in [10], 4.12% (inactive). The activity, negative = inhibition in [5] is -6.55% (inactive). The result in assay [8] was inactive. In addition, the Potency entry in assay [9], in assay [16], in [13], in [14] and in assay [15] was “inactive” in each case. Also, the max response in assay [10] (setting [19]) was 19.1%; in assay [10] (setting [20]) it was 22.2%.
